Measured values taken from the supplement of paper PMC8728848.
The entries come from a sample that favours the strongest signals as a whole.

Assays:
Test in all cases: glycan array binding signal (z-score within array); higher = stronger binding
Conditions in all cases: glycan notation: IUPAC condensed, linker removed
Fuc(a1-2)Gal = target: Fuc(a1-2)Gal
Method in brief: (§1)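 The Consortium for Functional Glycomics database supplied 3228 glycan arrays, of which those lacking an available protein sequence were dropped. The binding signal, a within-array Z-score, was averaged across arrays of the same protein sequence and across linkers. Negative scores can be read as non-binding.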

[1] = target: Fuc(a1-2)Gal(b1-4)GlcNAc(b1-2)Man(a1-3)[Fuc(a1-2)Gal(b1-4)GlcNAc(b1-2)Man(a1-6)]Man(b1-4)GlcNAc(b1-4)GlcNAc
Method in brief: as §1

[2] = target: Fuc(a1-2)Gal6S(b1-3)GlcNAc
Method in brief: as §1

[3] = target: Fuc(a1-2)[Gal(a1-3)]Gal(b1-3)GalNAc
Method in brief: as §1

[4] = target: Fuc(a1-2)[Gal(a1-3)]Gal(b1-3)GalNAc(b1-3)Gal(a1-4)Gal(b1-4)Glc
Method in brief: as §1

[5] = target: Fuc(a1-2)[GalNAc(a1-3)]Gal(b1-3)GalNAc(b1-3)Gal(a1-4)Gal(b1-4)Glc
Method in brief: as §1

[6] = target: Fuc(a1-2)[GalNAc(a1-3)]Gal(b1-4)GlcNAc(b1-3)Gal(b1-4)GlcNAc(b1-3)Gal(b1-4)GlcNAc
Method in brief: as §1

[7] = target: Fuc(a1-3)[Gal(b1-4)]GlcNAc(b1-2)Man(a1-3)[Fuc(a1-3)[Gal(b1-4)]GlcNAc(b1-2)Man(a1-6)]Man(b1-4)GlcNAc(b1-4)[Fuc(a1-6)]GlcNAc
Method in brief: as §1

[8] = target: Fuc(a1-3)[Gal(b1-4)]GlcNAc(b1-3)GalNAc
Method in brief: as §1

[9] = target: Gal(a1-3)Gal(b1-3)GlcNAc(b1-3)GalNAc
Method in brief: as §1

[10] = target: Gal(a1-3)Gal(b1-3)[Fuc(a1-4)]GlcNAc(b1-2)Man(a1-3)[Gal(a1-3)Gal(b1-3)[Fuc(a1-4)]GlcNAc(b1-2)Man(a1-6)]Man(b1-4)GlcNAc(b1-4)GlcNAc
Method in brief: as §1

[11] = target: Gal(a1-3)Gal(b1-4)GlcNAc(b1-6)GalNAc
Method in brief: as §1

[12] = target: Gal(b1-3)GlcNAc(b1-3)Gal(b1-3)GlcNAc
Method in brief: as §1

[13] = target: Gal(b1-3)GlcNAc(b1-3)Gal(b1-4)GlcNAc
Method in brief: as §1

[14] = target: Gal(b1-3)GlcNAc(b1-3)Gal(b1-4)GlcNAc(b1-2)[Gal(b1-3)GlcNAc(b1-3)Gal(b1-4)GlcNAc(b1-6)]Man(a1-6)[Gal(b1-3)GlcNAc(b1-3)Gal(b1-4)GlcNAc(b1-2)Man(a1-3)]Man(b1-4)GlcNAc(b1-4)[Fuc(a1-6)]GlcNAc
Method in brief: as §1

[15] = target: Gal(b1-3)GlcNAc(b1-3)Gal(b1-4)GlcNAc(b1-3)Gal(b1-4)GlcNAc(b1-2)[Gal(b1-3)GlcNAc(b1-3)Gal(b1-4)GlcNAc(b1-3)Gal(b1-4)GlcNAc(b1-6)]Man(a1-6)[Gal(b1-3)GlcNAc(b1-3)Gal(b1-4)GlcNAc(b1-3)Gal(b1-4)GlcNAc(b1-2)Man(a1-3)]Man(b1-4)GlcNAc(b1-4)[Fuc(a1-6)]GlcNAc
Method in brief: as §1

[16] = target: Gal(b1-3)GlcNAc(b1-3)Gal(b1-4)GlcNAc(b1-6)[Gal(b1-3)GlcNAc(b1-3)]Gal(b1-4)Glc
Method in brief: as §1

[17] = target: Gal(b1-3)[Neu5Ac(b2-6)]GalNAc
Method in brief: as §1

[18] = target: Gal(b1-4)GlcNAc(b1-2)Man(a1-3)Man(b1-4)GlcNAc(b1-4)GlcNAc
Method in brief: as §1

[19] = target: Gal(b1-4)GlcNAc(b1-2)[Gal(b1-4)GlcNAc(b1-4)]Man(a1-3)[GlcNAc(b1-4)][Gal(b1-4)GlcNAc(b1-2)[Gal(b1-4)GlcNAc(b1-6)]Man(a1-6)]Man(b1-4)GlcNAc(b1-4)GlcNAc
Method in brief: as §1

[20] = target: Gal(b1-4)GlcNAc(b1-3)Gal(b1-4)GlcNAc(b1-2)Man(a1-3)[Gal(b1-4)GlcNAc(b1-3)Gal(b1-4)GlcNAc(b1-2)Man(a1-6)]Man(b1-4)GlcNAc(b1-4)[Fuc(a1-6)]GlcNAc
Method in brief: as §1

[21] = target: Gal(b1-4)GlcNAc(b1-3)Gal(b1-4)GlcNAc(b1-2)[Gal(b1-4)GlcNAc(b1-3)Gal(b1-4)GlcNAc(b1-6)]Man(a1-6)[Gal(b1-4)GlcNAc(b1-3)Gal(b1-4)GlcNAc(b1-2)Man(a1-3)]Man(b1-4)GlcNAc(b1-4)GlcNAc
Method in brief: as §1

[22] = target: Gal(b1-4)GlcNAc(b1-3)Gal(b1-4)GlcNAc(b1-2)[Gal(b1-4)GlcNAc(b1-3)Gal(b1-4)GlcNAc(b1-6)]Man(a1-6)[Gal(b1-4)GlcNAc(b1-3)Gal(b1-4)GlcNAc(b1-2)Man(a1-3)]Man(b1-4)GlcNAc(b1-4)[Fuc(a1-6)]GlcNAc
Method in brief: as §1

[23] = target: Gal(b1-4)GlcNAc(b1-6)Gal(b1-4)GlcNAc
Method in brief: as §1

[24] = target: Gal(b1-4)GlcNAc(b1-6)[Gal(b1-4)GlcNAc(b1-3)]GalNAc
Method in brief: as §1

[25] = target: Gal3S(b1-4)[Fuc(a1-3)]Glc6S
Method in brief: as §1

[26] = target: Gal3S(b1-4)[Fuc(a1-3)]GlcNAc6S
Method in brief: as §1

B1: LlpA (Burkholderia cenocepacia) (protein)
chain: MGSSHHHHHHSSGLVPRGSHKILGSNETLSAGNVVYSDNGQYHLAMQTDGNLVVYGPTGAVWQSQTSGSGGNRAVMQGDGNLVIYRADNTAAWSSKTAHPGAFLAVQDDGNVVIYWPRPAWASNTSDPATQQSAESKYLASGSTMSAGQTVTVAQYMLVFQADGNLVLYKNGGNPIWSTGTQGKGATYAVMQSDGNFVIYAGSTALWSTKTNGANGAQLVLQSDGNLVIYAPTAAWSTKFGLVTAPTSTSTSNNGPGSGICVGVCPPHPLNGNPFSPVGVGTTGLGFPTPGYPGAAF
- glycan array binding signal (z-score) (Fuc(a1-2)Gal): 1.82
- glycan array binding signal (z-score) [1]: -0.314
- glycan array binding signal (z-score) [2]: 0.167
- glycan array binding signal (z-score) [3]: 0.017
- glycan array binding signal (z-score) [4]: -0.361
- glycan array binding signal (z-score) [5]: -0.271
- glycan array binding signal (z-score) [6]: 1.26
- glycan array binding signal (z-score) [7]: 2.08
- glycan array binding signal (z-score) [8]: 0.159
- glycan array binding signal (z-score) [9]: -1.16
- glycan array binding signal (z-score) [10]: 1.1
- glycan array binding signal (z-score) [11]: 0.692
- glycan array binding signal (z-score) [12]: -0.418
- glycan array binding signal (z-score) [13]: -0.526
- glycan array binding signal (z-score) [14]: 1.84
- glycan array binding signal (z-score) [15]: 0.703
- glycan array binding signal (z-score) [16]: 1.7
- glycan array binding signal (z-score) [17]: -0.687
- glycan array binding signal (z-score) [18]: 1.84
- glycan array binding signal (z-score) [19]: 0.349
- glycan array binding signal (z-score) [20]: 2.46
- glycan array binding signal (z-score) [21]: 0.339
- glycan array binding signal (z-score) [22]: 1.91
- glycan array binding signal (z-score) [23]: -0.14
- glycan array binding signal (z-score) [24]: 1.6
- glycan array binding signal (z-score) [25]: 1.83
- glycan array binding signal (z-score) [26]: 0.427
